Composite z-score and z-score data for five compounds are collected here from PubChem BioAssay.

Assay [1] in a line: binders of probe aFSTL3 on microarray, primary screen, stem cell growth factor project, biochemical, small-molecule microarray, fluorescence 635/667 (AID 1064).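 Also: measures binding of the biotinylated anti-FSTL3 antibody to printed compounds.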 The note with it: higher = more signal.
Assay [2] can be described thus: binders from COS7 lysate, DM2A8 probe, primary screen, torsin A project, cell lysate, small-molecule microarray, fluorescence 635/667 (AID 1065). The following applies: higher = more signal, COS7 lysate expressing mutant human TOR1A.
Assay [3] in a line: binders of probe aFGF2 on microarray, primary screen, stem cell growth factor project, biochemical, small-molecule microarray, fluorescence 635/667 (AID 1067).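 Also: measures binding of biotinylated aFGF2 protein to printed compounds on slides; z-score merges feature fluorescence and signal-to-noise across triplicate slides.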 The following applies: higher = more signal.
The nature of assay [4]: binders of probe aFGF10 on microarray, primary screen, stem cell growth factor project, biochemical, small-molecule microarray, fluorescence 635/667 (AID 1071).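 Also: score merges 667 nm spot intensity and signal to noise from triplicate slides.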 The note with it: higher = more signal.
For assay [5], the target named is Neurogenic locus notch homolog protein 2 (Homo sapiens) (UniProt Q04721). Kind of assay: Notch2 binders on small-molecule microarrays, primary screen, biochemical, small-molecule microarray, 635 nm fluorescence, stem cell growth factors (AID 1073). The following applies: Notch2 binding, higher = more signal.
In assay [6] the target is Pro-neuregulin-1, membrane-bound isoform (Homo sapiens) (UniProt Q02297). Kind of assay: NRG1 binders on small-molecule microarrays, primary screen, psychiatric disease protein project, biochemical, small-molecule microarray, fluorescence 635/667 (AID 1075).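 Also: score combines 667 nm spot fluorescence with signal to noise.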 The following applies: NRG1 binding, 635 nm fluorescence, higher = more signal.
The subject of assay [7] is Neuregulin-1 EGF-like domain. The experiment in a line: binders of neuregulin-1 EGF-like domain, primary screen, biochemical, small-molecule microarray, 635 nm fluorescence (AID 1081).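 Also: binding of the protein to compounds printed on small-molecule microarray slides.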 The following applies: small-molecule microarray binding, higher = more signal.
Assay [8] is described as follows: FRG1 promoter luciferase signal modulators, primary screen, FRG1 inhibition for FSHD, cell-based, C2C12 myotubes, firefly/Renilla luciferase, luminescence (AID 1084). The note with it: higher = more signal, called active from +8 up or from −8 down.
A short description of assay [9]: binders of probe aFST on microarray, primary screen, stem cell growth factor project, biochemical, small-molecule microarray, fluorescence 635/667 (AID 1086).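 Also: score merges 667 nm fluorescence with signal-to-noise of each printed compound spot.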 The following applies: higher = more signal.
Assay [10] in a line: binders of probe aHhip on microarray, primary screen, stem cell growth factor project, biochemical, small-molecule microarray, fluorescence 635/667 (AID 1087).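 Also: score merges spot fluorescence at 667nm with spot signal to noise ratio.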 The following applies: higher = more signal.
Assay [11] has as its system PRMT1 (protein arginine N-methyltransferase 1). The experiment in a line: PRMT1 binders on small-molecule microarrays, primary screen, biochemical, small-molecule microarray, 635 nm fluorescence (AID 1088).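 Also: binding of Prmt1 protein to compounds spotted on small-molecule microarray slides.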 The note with it: small-molecule microarray binding, higher = more signal.
A short description of assay [12]: yeast growth modulation, basal conditions, primary screen, YJM789 clinical isolate, OD600, 24 h (AID 1089).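 Also: growth of clinical yeast isolate S. cerevisiae YJM 789 seeded 1000 cells per well; test concentration not given here.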 The following applies: S. cerevisiae YJM789 growth, higher = more signal, called active from +8 up or from −8 down.
Assay [13] can be described thus: fission yeast growth modulation, primary screen, strain 972, OD600, 24 h, no modulator (AID 1090).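 Also: basal condition with compound alone and no growth modifier present; test concentration not given here.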 The following applies: S. pombe 972 growth, higher = more signal, called active from +8 up or from −8 down.
Assay [14] in a line: S. cerevisiae growth modulation with rapamycin, primary screen, strain BY4716, OD600, 96 h (AID 1091). Also: test concentration not given here. The note with it: higher = more signal, called active from +8 up or from −8 down.
The target of assay [15] is Torsin-1A-interacting protein 2 (Homo sapiens) (UniProt Q8NFQ8). Kind of assay: LULL1 binders on small-molecule microarray, primary screen, cell lysate, human LULL1 lysate, 635/667 nm fluorescence (AID 1092).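 Also: probe is lysate of COS7 cells overexpressing human LULL1; score merges per-feature 667 nm fluorescence with signal-to-noise.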 The following applies: hLULL1 lysate binding, 635 nm fluorescence, higher = more signal.
Assay [16] in a line: E. coli growth modulation, two-sided OD650, primary screen, E. coli filamentation project, strain DRC41, 24 h (AID 1093).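 Also: MC1000 strain lacking acrAB efflux and sulA so SOS filamentation is blocked; test concentration not given here.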 The note with it: OD650, 24 h, higher = more signal, called active from +8 up or from −8 down.
Assay [17] is described as follows: small-molecule microarray binders of probe aLefty2, primary screen, biochemical, biotinylated probe, 635/667 nm fluorescence (AID 1094).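 Also: score merges spot fluorescence near 667 nm with spot signal-to-noise ratio.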 The following applies: higher = more signal.
Assay [18] deals with Noggin (protein binding on small-molecule microarray). Kind of assay: Noggin binders on small-molecule microarray, primary screen, biochemical, 635/667 nm fluorescence (AID 1095).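 Also: score merges 667 nm feature fluorescence with signal to noise over triplicate slides.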 The following applies: 635 nm fluorescence, higher = more signal.
The target in assay [19] is Neurogenic locus notch homolog protein 3 (Homo sapiens) (UniProt Q9UM47). The experiment in a line: NOTCH3 binders on small-molecule microarray, primary screen, biochemical, 635/667 nm fluorescence (AID 1096). The note with it: NOTCH3 binding, 635 nm fluorescence, higher = more signal.
Assay [20] in a line: small-molecule microarray binders of probe aEGFR, primary screen, biochemical, biotinylated probe, 635/667 nm fluorescence (AID 1097).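 Also: probe is a biotinylated anti-EGFR antibody binding compounds printed on slides; score combines fluorescence near 667 nm and signal to noise of each spot.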 The following applies: higher = more signal.

Calls of active or inactive are those of the source.

Chain of Neurogenic locus notch homolog protein 3 (Homo sapiens) (Q9UM47 whole entry, looked up): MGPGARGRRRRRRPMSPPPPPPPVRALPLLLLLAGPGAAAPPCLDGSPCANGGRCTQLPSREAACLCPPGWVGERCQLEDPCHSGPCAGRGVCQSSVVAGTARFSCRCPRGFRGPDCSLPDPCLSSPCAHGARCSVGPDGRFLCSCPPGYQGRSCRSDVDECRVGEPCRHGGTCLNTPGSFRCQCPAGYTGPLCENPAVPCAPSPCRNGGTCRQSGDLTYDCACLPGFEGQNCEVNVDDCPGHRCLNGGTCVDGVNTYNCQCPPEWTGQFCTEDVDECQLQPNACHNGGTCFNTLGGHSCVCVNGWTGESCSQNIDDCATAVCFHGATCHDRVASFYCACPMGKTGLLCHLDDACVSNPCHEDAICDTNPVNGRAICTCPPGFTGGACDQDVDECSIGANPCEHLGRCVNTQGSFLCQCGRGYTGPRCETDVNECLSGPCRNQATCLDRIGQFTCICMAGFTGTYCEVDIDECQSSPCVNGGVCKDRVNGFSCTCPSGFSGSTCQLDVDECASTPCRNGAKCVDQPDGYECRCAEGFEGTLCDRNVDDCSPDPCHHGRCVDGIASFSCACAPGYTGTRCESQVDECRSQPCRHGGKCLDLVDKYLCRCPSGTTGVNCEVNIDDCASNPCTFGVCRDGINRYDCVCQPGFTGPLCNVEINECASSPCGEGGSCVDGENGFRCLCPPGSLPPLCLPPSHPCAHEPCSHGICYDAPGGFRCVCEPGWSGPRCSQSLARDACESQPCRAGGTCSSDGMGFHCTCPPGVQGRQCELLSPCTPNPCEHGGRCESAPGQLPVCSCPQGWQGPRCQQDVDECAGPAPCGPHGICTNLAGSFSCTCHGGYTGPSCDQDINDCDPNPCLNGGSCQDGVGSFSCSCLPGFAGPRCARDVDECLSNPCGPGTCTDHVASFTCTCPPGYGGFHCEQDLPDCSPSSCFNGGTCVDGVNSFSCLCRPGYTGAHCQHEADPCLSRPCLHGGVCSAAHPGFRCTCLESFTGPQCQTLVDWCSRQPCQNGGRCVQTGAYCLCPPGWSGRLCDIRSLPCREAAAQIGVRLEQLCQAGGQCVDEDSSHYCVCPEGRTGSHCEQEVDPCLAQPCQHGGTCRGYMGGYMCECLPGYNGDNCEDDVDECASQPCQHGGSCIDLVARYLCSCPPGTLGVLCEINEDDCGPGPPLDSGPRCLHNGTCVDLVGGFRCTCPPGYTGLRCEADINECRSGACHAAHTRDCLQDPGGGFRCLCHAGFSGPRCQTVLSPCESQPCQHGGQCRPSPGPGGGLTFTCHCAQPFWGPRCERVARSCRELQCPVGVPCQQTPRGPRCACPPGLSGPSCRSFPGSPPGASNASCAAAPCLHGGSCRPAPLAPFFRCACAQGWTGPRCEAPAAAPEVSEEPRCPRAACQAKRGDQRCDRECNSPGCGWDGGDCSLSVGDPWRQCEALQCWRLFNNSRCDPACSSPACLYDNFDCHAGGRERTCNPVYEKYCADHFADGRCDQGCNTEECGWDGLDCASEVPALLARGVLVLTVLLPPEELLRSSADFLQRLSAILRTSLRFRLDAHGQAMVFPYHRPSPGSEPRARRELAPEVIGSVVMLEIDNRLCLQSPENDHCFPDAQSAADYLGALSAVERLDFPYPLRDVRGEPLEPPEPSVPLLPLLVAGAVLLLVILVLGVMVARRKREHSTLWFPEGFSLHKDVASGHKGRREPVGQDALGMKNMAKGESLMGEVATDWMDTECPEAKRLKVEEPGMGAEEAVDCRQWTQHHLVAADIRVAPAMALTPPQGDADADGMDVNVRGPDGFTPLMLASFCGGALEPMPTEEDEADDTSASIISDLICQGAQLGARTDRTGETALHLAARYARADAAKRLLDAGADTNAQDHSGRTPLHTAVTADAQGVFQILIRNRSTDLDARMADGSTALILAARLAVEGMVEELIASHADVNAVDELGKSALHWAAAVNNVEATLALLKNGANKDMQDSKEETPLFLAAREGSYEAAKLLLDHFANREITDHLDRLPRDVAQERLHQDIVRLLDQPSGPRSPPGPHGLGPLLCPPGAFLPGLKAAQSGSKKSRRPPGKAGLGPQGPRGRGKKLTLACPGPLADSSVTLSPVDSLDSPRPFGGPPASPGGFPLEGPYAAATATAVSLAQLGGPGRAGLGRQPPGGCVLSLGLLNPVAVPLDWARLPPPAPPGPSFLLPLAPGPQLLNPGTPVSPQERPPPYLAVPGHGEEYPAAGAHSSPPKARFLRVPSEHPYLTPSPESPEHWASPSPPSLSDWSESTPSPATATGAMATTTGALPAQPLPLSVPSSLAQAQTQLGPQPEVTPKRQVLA
Chain of Neurogenic locus notch homolog protein 2 (Homo sapiens) (Q04721 whole entry, looked up, canonical isoform): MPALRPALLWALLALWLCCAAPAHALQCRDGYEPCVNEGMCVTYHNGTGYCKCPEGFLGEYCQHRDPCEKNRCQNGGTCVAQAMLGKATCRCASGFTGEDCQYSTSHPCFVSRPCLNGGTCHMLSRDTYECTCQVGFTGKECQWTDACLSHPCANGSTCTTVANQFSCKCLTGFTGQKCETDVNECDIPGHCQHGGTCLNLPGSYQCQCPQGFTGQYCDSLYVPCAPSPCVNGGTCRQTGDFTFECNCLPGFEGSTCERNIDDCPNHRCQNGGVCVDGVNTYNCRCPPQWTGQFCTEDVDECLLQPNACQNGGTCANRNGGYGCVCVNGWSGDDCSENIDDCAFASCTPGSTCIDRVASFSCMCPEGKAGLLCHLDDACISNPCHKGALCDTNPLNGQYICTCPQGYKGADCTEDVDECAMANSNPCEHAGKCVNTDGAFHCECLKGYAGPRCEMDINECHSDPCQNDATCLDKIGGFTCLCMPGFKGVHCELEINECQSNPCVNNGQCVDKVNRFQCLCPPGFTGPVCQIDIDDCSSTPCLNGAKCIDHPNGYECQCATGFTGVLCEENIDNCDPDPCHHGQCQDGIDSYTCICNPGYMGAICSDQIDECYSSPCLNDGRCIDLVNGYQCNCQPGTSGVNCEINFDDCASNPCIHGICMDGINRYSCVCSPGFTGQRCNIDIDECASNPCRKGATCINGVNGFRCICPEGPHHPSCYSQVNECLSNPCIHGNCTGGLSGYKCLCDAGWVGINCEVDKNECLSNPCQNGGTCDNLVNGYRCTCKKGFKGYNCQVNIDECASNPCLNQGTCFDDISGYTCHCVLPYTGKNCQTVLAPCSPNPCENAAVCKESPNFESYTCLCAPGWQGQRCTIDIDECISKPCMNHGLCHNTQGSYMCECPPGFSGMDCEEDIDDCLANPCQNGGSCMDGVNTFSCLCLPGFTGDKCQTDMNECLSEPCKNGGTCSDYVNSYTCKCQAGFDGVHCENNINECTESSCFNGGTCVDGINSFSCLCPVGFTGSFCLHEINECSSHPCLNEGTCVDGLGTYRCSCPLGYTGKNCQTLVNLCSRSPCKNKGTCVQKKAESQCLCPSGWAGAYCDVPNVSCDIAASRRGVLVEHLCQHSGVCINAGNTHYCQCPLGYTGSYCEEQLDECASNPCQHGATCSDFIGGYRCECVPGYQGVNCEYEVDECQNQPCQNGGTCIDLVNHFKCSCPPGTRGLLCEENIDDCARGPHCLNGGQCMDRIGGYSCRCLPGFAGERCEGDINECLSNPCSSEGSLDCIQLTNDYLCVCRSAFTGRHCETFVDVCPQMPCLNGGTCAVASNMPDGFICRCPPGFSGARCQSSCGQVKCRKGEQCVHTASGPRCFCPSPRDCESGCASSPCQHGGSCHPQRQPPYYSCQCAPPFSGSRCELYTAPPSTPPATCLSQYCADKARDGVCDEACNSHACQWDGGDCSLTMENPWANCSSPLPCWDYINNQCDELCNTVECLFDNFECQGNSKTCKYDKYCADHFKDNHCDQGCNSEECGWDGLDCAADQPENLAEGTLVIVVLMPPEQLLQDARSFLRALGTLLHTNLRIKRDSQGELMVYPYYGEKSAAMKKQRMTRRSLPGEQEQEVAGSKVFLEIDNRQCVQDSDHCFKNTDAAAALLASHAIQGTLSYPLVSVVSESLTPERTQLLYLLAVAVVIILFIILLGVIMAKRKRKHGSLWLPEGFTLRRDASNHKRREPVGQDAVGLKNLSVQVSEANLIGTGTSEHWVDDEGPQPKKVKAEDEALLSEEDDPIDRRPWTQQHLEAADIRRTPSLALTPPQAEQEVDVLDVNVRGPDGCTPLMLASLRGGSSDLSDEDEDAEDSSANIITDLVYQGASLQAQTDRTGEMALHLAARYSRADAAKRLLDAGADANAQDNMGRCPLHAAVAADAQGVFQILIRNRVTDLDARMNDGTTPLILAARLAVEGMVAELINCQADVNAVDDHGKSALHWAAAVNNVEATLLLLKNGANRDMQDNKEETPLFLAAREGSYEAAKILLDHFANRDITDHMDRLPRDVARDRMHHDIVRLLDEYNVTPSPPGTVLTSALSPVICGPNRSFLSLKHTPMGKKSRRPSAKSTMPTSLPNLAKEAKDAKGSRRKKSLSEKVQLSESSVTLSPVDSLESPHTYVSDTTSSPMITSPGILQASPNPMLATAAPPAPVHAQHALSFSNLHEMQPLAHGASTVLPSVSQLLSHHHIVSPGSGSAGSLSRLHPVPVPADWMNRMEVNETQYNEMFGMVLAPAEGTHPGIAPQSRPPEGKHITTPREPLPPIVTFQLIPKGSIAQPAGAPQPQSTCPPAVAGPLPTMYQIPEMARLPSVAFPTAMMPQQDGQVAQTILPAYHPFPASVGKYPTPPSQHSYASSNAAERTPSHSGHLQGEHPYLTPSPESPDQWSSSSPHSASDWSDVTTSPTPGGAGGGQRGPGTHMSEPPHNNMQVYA

On to `C=CCC(OC(C)=O)[C@@H]1[C@@H](N(Cc2ccc(-c3ccccc3)cc2)C(=O)c2ccc(-c3ccccc3)cc2)c2cc(OCCCO)ccc2N1C(=O)c1ccc(-c2ccccc2)cc1` (stereo not given in full), for which the composite z-score was 0.54 in assay [1]; 0.054 in [2]; 0.032 in [3]; -0.0598 in assay [4]; -0.0106 in [5]; -0.333 in [6]. The composite z-score in assay [7] was -0.864; in assay [9], 0.214; in assay [10], -0.146; in [11], -0.655; in assay [15] it was 0.399; in [17], 0.0525. Further, the composite z-score is -0.846 in [18], -0.83 in [19] and -0.0981 in [20]. Besides, the z-score in assay [8] is -0.0089 (inactive); in assay [12] it was -0.611 (inactive); in assay [13], -0.811 (inactive); in assay [14], 0.131 (inactive); in assay [16], 1.99 (inactive).

Regarding `CC(C)(C)OC(=O)CC[C@@]12N=C(c3ccc(OCCCO)cc3)O[C@@H]1c1ccccc1CN(Cc1ccccc1)C2=O`, the composite z-score in [1] was 0.265; in [2], 0.141; in [3] it was -0.0118; in assay [4], 0.294; in assay [5], 0.549; in [6] it was 0.391. Further, the composite z-score in assay [7] was 1.14; in assay [9], 0.419; in assay [10], -0.069; in [11], 1.56; in assay [15], 2.49; in assay [17], -0.0664. For the same compound, the composite z-score in assay [18] was 1.62; in [19] it was 0.981; in assay [20], -0.103. Moreover, the z-score is -4.73 (inactive) in assay [8]; 1.44 (inactive) in assay [12]; -3.05 (inactive) in assay [13]; 6.17 (inactive) in assay [14]; 1.36 (inactive) in [16].

Take `CN(C)CCCC[C@@H]1NC(=O)[C@@H]2C[C@H](C(=O)NCCCCCNC(=O)CS)[C@H](c3cccc(OCCO)c3)N2C1=O`: the composite z-score in [1] was 0.32; in [2] it was 0.532; in assay [3], -0.101; in assay [4], 0.141; in assay [5], 0.393; in [6], 0.267. For the same compound, the composite z-score came out at 1.2 in assay [7]; 0.19 in assay [9]; 0.259 in assay [10]; 1.07 in assay [11]; 0.127 in assay [15]; 0.0494 in assay [17]. The composite z-score in assay [18] is 1.62; in assay [19], 0.162; in assay [20], 0.186. Moreover, the z-score in assay [8] is 0.37 (inactive); in assay [12] it was -2.64 (inactive); in assay [13] it was -1.81 (inactive); in [14] it was -2.15 (inactive); in assay [16] it was 2.1 (inactive).

For `COc1ccc([Si](C)(C)[C@H]2[C@H](CC(=O)N3Cc4ccccc4C[C@H]3CO)O[C@@]3(C(=O)N(Cc4cccc(N5C(=O)COc6ccccc65)c4)c4ccccc43)[C@@H]2C)cc1`, the composite z-score in assay [1] was -0.187; in assay [2] it was 0.572; in assay [3] it was -0.12; in assay [4], 0.429; in assay [5] it was 0.659; in [6] it was 0.838. Besides, the composite z-score was 1.08 in assay [7]; 0.203 in [9]; 0.0873 in assay [10]; 1.47 in assay [11]; 1.89 in assay [15]; -0.116 in assay [17]. For the same compound, the composite z-score was 1.56 in [18], 1.11 in assay [19] and -0.0192 in assay [20]. In addition, the z-score in [8] was -3.08 (inactive); in assay [12], -0.41 (inactive); in assay [13], 0.349 (inactive); in assay [14] it was 2.29 (inactive); in [16] it was 1.86 (inactive).

Consider `CO[C@H]1O[C@H](CO)[C@@H](OC(=O)CCc2ccccc2)[C@@H]2OC(=O)[C@H](Cc3ccccc3)C/C=C/C[C@@H](Cc3ccccc3)C(=O)O[C@@H]12`, for which the composite z-score in assay [1] is -0.0198; in assay [2], -0.106; in assay [3] it was -0.134; in assay [4], -0.357; in assay [5], -0.512; in assay [6] it was 0.92. Also, the composite z-score in [7] was 1.14; in assay [9] it was -0.306; in assay [10], -0.337; in assay [11], 0.696; in assay [15], 1.4; in assay [17] it was -0.0905. Further, the results for the composite z-score in assay [18], in [19] and in assay [20] were -0.748, -0.033 and -0.347, respectively. For the same compound, the z-score was -1.51 (inactive) in assay [8]; -0.696 (inactive) in assay [12]; -2.18 (inactive) in assay [13]; 11.3 (active) in assay [14]; 1.98 (inactive) in [16].
